Only a selection was taken, and hits are over-represented in it overall.
ST2 inh – inhibitors of human ST2 (IL1RL1) binding to IL-33; inhibition, % for hits at 17 µM; 78,000 tested, 2.3% active; Q01638; AlphaLISA ST2-Fc/biotin-IL-33 interaction, 1 h; in the data active = inhibition above about 30%
Target sequence (Q01638 whole entry, looked up): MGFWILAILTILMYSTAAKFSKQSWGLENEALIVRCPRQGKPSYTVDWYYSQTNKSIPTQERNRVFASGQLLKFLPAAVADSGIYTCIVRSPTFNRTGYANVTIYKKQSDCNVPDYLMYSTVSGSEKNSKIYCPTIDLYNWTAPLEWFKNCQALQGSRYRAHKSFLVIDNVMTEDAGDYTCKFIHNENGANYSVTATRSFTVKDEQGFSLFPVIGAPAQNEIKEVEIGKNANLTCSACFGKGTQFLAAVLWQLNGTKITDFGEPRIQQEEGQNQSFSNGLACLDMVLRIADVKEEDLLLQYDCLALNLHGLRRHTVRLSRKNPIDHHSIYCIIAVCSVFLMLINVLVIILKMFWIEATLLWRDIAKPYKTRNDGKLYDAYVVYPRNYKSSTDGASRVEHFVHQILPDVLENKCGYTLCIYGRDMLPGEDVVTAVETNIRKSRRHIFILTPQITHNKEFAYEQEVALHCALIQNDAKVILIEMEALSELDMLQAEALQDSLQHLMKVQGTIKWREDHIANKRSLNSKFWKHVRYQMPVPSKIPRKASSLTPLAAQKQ
* marks the source's active call; other numbers are inactive results.

Screening CC(=O)N1c2ccccc2C(=O)OC1c1cccnc1 (stereo not given) returned ST2 inh inactive.
Screening O=[N+]([O-])c1ccc(-c2nc(NC3CCCCC3)c3ccccc3n2)cc1 returned ST2 inh inactive.
COc1cc(OC)c2c(c1/C=C/C(C)(C)O)O[C@H](c1ccccc1)CC2=O was read as ST2 inh inactive.
CC1=NN(c2cccc(Br)c2)C(=O)/C1=C\c1ccc(-c2cccc([N+](=O)[O-])c2)o1 was read as ST2 inh inactive.
Screening COc1ccc(NS(C)(=O)=O)cc1 returned ST2 inh inactive.
Screening CC1=NN(C(=O)c2ccccc2)C(c2ccccc2)C1 (stereo not given) returned ST2 inh inactive.
Screening O=C(O)[C@@H]1[C@H](C(=O)Nc2cccc3cccnc23)[C@@H]2C=C[C@H]1C2 returned ST2 inh inactive.
For O=C(NC1CCCCCCC1)c1ccc(N2CCCC2=O)cc1 the results were ST2 inh inactive.
For Cc1cc2c(cc1O)NC(=O)CC2c1cc(=O)n2c3c(cccc13)CCC2 (stereo not given) the results were ST2 inh inactive.
`Cc1cccc(C(=O)Nc2ccc(C)c(OCc3cc(=O)n4cccc(C)c4n3)c2)c1` gave ST2 inh 33.0%*.
`COc1ccc(OCCSc2nnnn2-c2ccccc2)cc1` gave ST2 inh inactive.
CCOc1cc(/C=C(\C#N)c2nc(-c3ccc(OC)c(OC)c3)cs2)ccc1O was read as ST2 inh inactive.
Screening COc1cc(OC)cc(C(=O)Oc2ccccc2NC2=NS(=O)(=O)c3ccccc32)c1 returned ST2 inh inactive.
For CCOc1ccccc1/C=C1/SC(=O)NC1=O the results were ST2 inh inactive.
`COc1ccc(Cl)cc1/C=C1/NC(=O)NC1=O` gave ST2 inh inactive.
Screening COc1ccc(-n2ncc3c(Nc4cc(C)cc(C)c4)ncnc32)cc1 returned ST2 inh inactive.
`CCCN(CC1CCCO1)C(=O)CC1(c2ccccc2F)CC(=O)N(C2CCCC2)C1=O` (stereo not given) gave ST2 inh inactive.
For O=C1OC(c2ccc(-c3ccccc3)cc2)=N/C1=C\c1ccccc1 the results were ST2 inh inactive.
For CC1CN(S(=O)(=O)c2ccc(C(=O)Nc3nnc(-c4ccccc4Cl)o3)cc2)CC(C)O1 (stereo not given) the results were ST2 inh inactive.
Screening COc1ccc(-c2nc3s/c(=C\c4ccc(OC)c(OC)c4)c(=O)n3n2)cc1 returned ST2 inh 38.0%*.
Screening Cc1cccc2oc(-c3cccc(N=Cc4cc([N+](=O)[O-])ccc4O)c3)nc12 returned ST2 inh inactive.
CC(C)C(NS(=O)(=O)c1cccs1)C(=O)Nc1ccc(F)c(F)c1 (stereo not given) was read as ST2 inh inactive.
For COc1ccc(-n2nc3cc(C)c(NC(=O)c4ccc(Cl)c([N+](=O)[O-])c4)cc3n2)cc1 the results were ST2 inh inactive.
For CN(C)CCNC(=O)c1ccc2c(c1)NC(=O)C(N1CCCCC1)S2 (stereo not given) the results were ST2 inh inactive.
Screening O=C1CC(Nc2ccc(Br)cc2)C(=O)N1c1cccc(Cl)c1 (stereo not given) returned ST2 inh 32.0%*.
Cc1c(N=Cc2cc([N+](=O)[O-])ccc2O)c(=O)n(-c2ccccc2)n1C was read as ST2 inh inactive.
Cc1cc(C)n(-c2nc3ccccc3[nH]c2=O)n1 was read as ST2 inh 46.0%*.
Cc1cc(Oc2ccccc2)nc(Oc2ccc(=O)[nH]n2)n1 was read as ST2 inh inactive.
CCn1c(C(=O)O)c(CC(=O)N2CCN(c3ccccc3)CC2)c2ccccc21 was read as ST2 inh inactive.
Screening COc1ccc(NS(=O)(=O)c2ccc(NC(=O)COc3ccccc3)cc2)cc1 returned ST2 inh inactive.
Cc1cccc(C2=N/C(=C\c3c(F)cccc3Cl)C(=O)O2)c1 was read as ST2 inh inactive.
Screening Clc1ccc(-c2ncnn2-c2ccc(Br)nc2)c(Cl)c1 returned ST2 inh inactive.
Screening O=C1C=C(Nc2ccc(O)cc2)C(=O)c2ccccc21 returned ST2 inh 42.0%*.
O=C(C1CC1)N1CCN=C1SCc1cccc(Cl)c1 was read as ST2 inh inactive.
For N#Cc1nc(COc2ccccc2Cl)oc1N1CCN(Cc2ccccc2)CC1 the results were ST2 inh 58.0%*.
Screening CCN(C(C)=O)C1CCN(c2nccc(CCC(F)(F)F)n2)C1 (stereo not given) returned ST2 inh inactive.
`Cc1nnc(NC(=O)Nc2ccccc2)s1` gave ST2 inh inactive.
Screening O=[N+]([O-])c1ccc(N2CCN(CCc3ccccc3)CC2)cc1 returned ST2 inh inactive.
Screening O=[N+]([O-])c1cccc(C=Nc2nnc(-c3ccccc3)s2)c1 returned ST2 inh inactive.
`NNC(=O)C1CC1c1ccccc1` (stereo not given) gave ST2 inh inactive.
`CC(=O)Nc1ccc(OCC(=O)Nc2c(C)cccc2C)cc1` gave ST2 inh inactive.
`NC(=O)CSc1nc2c([nH]c3ccccc32)c(=O)n1-c1ccc(Cl)cc1` gave ST2 inh inactive.
CC1CC2c3cccc(C(=O)O)c3C(=O)N2c2ccc(F)cc21 (stereo not given) was read as ST2 inh 32.0%*.
COc1ccc2nc3oc(C(=O)Nc4ccc5c(c4)OCCO5)cc3cc2c1 was read as ST2 inh 36.0%*.
For COc1ccc(CN2CCN(Cc3cccc([N+](=O)[O-])c3)CC2)c(OC)c1OC the results were ST2 inh inactive.
`Cc1[nH]c2c(c1CC(Cl)(Cl)Cl)C(=O)CC(C)(C)C2` gave ST2 inh inactive.
For COc1cccc(C)c1C(=O)N1CCN2CCNC(=O)C2C1 (stereo not given) the results were ST2 inh inactive.
NC1=NN(c2ccccc2)CC1 was read as ST2 inh 40.0%*.
For COc1ccc(NC(=O)C(C)(C)C)cc1 the results were ST2 inh inactive.
Screening Cc1cc(C)c([N+](=O)[O-])cc1NC(=O)c1cc2c(C)nn(-c3ccccc3)c2s1 returned ST2 inh inactive.
For CCN1CCC(Cc2nn3c(C4CCCC4)nnc3s2)CC1 the results were ST2 inh inactive.
`Cc1ccc(S(=O)(=O)N2CCCC2)cc1` gave ST2 inh inactive.
Screening COc1cc(-c2nc(C=C3C(C)=Nc4ccccc43)c(O)o2)cc(OC)c1OC returned ST2 inh 34.0%*.
Cc1[nH]c(=O)[nH]c(=O)c1S(=O)(=O)N1CCCC(C)C1 (stereo not given) was read as ST2 inh inactive.
Screening CN(Cc1csc(-c2cccs2)n1)c1ccc(-c2nccn2C)nn1 returned ST2 inh inactive.
For N#Cc1nc(COc2ccccc2Cl)oc1N1CCC(C(N)=O)CC1 the results were ST2 inh inactive.
For Cc1ccc(-c2csc(Nc3ccc(F)cc3)n2)cc1 the results were ST2 inh inactive.
`COc1ncc(-c2cc(NCCN(C)C)nc3[nH]ccc23)c(OC)n1` gave ST2 inh inactive.
For Cn1c2ccc(Br)cc2c2nnc(SCCN3CCOCC3)nc21 the results were ST2 inh inactive.
For O=C(Cc1cccs1)Nc1ccccc1NC(=O)Cc1cccs1 the results were ST2 inh inactive.
`NC(=O)[C@@H](Cc1ccccc1)NC(=O)C1=C[C@@H](NC(=O)c2cccnc2)[C@@H](O)[C@H](O)C1` gave ST2 inh inactive.
For COc1ccccc1CC(=O)Nc1ccc(Cl)cc1C the results were ST2 inh inactive.
For N#C/C(=C\c1ccco1)c1nc(-c2cc3cc(Br)ccc3oc2=O)cs1 the results were ST2 inh inactive.
